SMILES strings stand for the structures. “And” between values parts separate entries of the source, which are not always exact repeats. Identical values can stand only once. Hit rate of the full screen: of about 350,000 compounds, about 31,000 (8.9%) were called active. Roughly 15% stayed inconclusive and do not appear here. The call rests on the fitted dose curve; in most records, active means well fitted inhibition curve with a large enough effect; inconclusive means small, poorly fitted or top-dose-only effect; inactive means no such curve, though single readings can be large or run the other way. For the sample, actives were picked, then their nearest neighbours and some compounds at random. Some structures have more than one record in an assay (separate samples or runs), and their calls can disagree.
On the % scale 0 is the no-effect control and ±100 the full control effect; potency means the concentration at half of the fitted maximal effect.

Histone-lysine N-methyltransferase EHMT2 (Homo sapiens), sequence (Q96KQ7 913-1193 limits assumed): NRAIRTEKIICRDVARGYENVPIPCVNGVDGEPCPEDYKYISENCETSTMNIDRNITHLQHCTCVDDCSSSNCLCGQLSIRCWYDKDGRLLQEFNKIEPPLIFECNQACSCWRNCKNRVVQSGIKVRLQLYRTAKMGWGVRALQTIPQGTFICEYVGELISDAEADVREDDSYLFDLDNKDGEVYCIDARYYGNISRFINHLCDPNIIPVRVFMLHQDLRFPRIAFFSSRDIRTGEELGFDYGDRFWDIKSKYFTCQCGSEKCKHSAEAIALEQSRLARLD

For this experiment, the target named is Histone-lysine N-methyltransferase EHMT2 (Homo sapiens) (UniProt Q96KQ7). Briefly: qHTS Assay for Inhibitors of Histone Lysine Methyltransferase G9a. Further: nearly all actives have a fitted effect of over 75% in size. To be noted: G9a H3K9 monomethylation, AlphaScreen, 2 h; series mostly up to 59 µM; activity, negative = inhibition: at the top concentration. Put shortly:
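Signal arises when biotinylated H3K9 peptide, once monomethylated, bridges streptavidin donor and antibody-captured acceptor beads. Enzyme at 20 nM was preincubated 15 min with test compounds; peptide 500 nM and SAM 20 uM then reacted for 2 h.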
On the technique in general: In qHTS, concentration-response curves come from the screen itself.
For the molecule `Cc1ccc(OCCSc2nc(C)c(Cc3ccccc3)c(=O)[nH]2)cc1`, the “activity, negative = inhibition” value is -9.13% (inactive).
In the case of `COc1ccc(CC2c3cc(OC)c(OC)cc3CC[N+]2(C)CCC(=O)OCCCCCOC(=O)CC[N+]2(C)CCc3cc(OC)c(OC)cc3C2Cc2ccc(OC)c(OC)c2)cc1OC` (stereo not drawn), the “activity, negative = inhibition” value was 7.6% [at 12.7 µM] (inactive).
Same read-out and setting: with `CCOc1ccc(CCNC(=O)CCc2nnc3ccc(N4CCCC4)nn23)cc1OCC` the figure was -10.3% [at 102 µM] (inactive).
For `Cc1nc2c(c(C)nn2-c2ccccc2)c(C)c1CCC(=O)NCCc1ccc(Cl)cc1`, the “activity, negative = inhibition” value was 13.2% (inactive).
Take `O=C(CSc1nccn1-c1ccc(F)cc1)Nc1cccc2ccccc12`: the Potency was 14.1 µM (active).
With `Cc1cccc(NC(=O)c2sc3nc(N4CCOCC4)c4c(c3c2N)CCCC4)c1`, the activity, negative = inhibition is 6.18% [at 0.501 µM] (inactive).
With `CCOc1ccc(NS(=O)(=O)c2ccc(OCC(=O)NCCCOC)cc2)cc1`, the activity, negative = inhibition is 1.35% [at 12.7 µM] (inactive).
Turning to `CN1CCN(S(=O)(=O)c2cccc(C(=O)O)c2)CC1`, the activity, negative = inhibition was -49.6% [at 102 µM] (inactive).
On to `Cc1cccc(CCNC(=O)c2ccc3c(c2)nc2n3CCC(C)C2)c1` (stereo not drawn), for which the “activity, negative = inhibition” value was 2.69% (inactive).
Regarding `Brc1ccc(C2CC(c3ccccc3)=Nc3ccccc3N2)cc1` (stereo not drawn), the Potency is 39.8 µM (active).
As for `O=C(CSc1ccccc1)Nc1cccc(S(=O)(=O)N2CCOCC2)c1`, the “activity, negative = inhibition” value is 7.75% [at 12.7 µM] (inactive).
On to `CC(=O)NC(c1cccs1)c1cc(Br)c2cccnc2c1O` (stereo not drawn), for which the activity, negative = inhibition was 7.81% [at 12.7 µM] (inactive).
On the same count and under the same terms, the result for `COc1ccc(C(=O)ON=C2c3ccccc3-c3ccccc32)cc1OC` reads 12.7% (inactive).
`COc1ccc(OC)c(CNC(=O)Cn2nc(C)c3c(C)n(-c4ccc(C)cc4)nc3c2=O)c1`: the “activity, negative = inhibition” value is 18% (inactive).
Still for that read-out and setting: with `Clc1cc(-c2ccc(/C=N/n3cnnc3)o2)ccc1Br` the figure was -7.95% (inactive).
The same measure, in the same setting: the result for `COc1ccc(C2(C#N)CCC(C(=O)O)CC2)cc1OC1CCCC1` (stereo not drawn) reads -32.8% [at 12.7 µM] (inactive).
For the molecule `CCCc1nn2c(=O)cc(COC(=O)c3ccc(NC(=O)COc4ccc(F)cc4)cc3)nc2s1`, the “activity, negative = inhibition” value is 11.8% (inactive).
On to `CN1CCN(/N=C2/C(=O)Nc3ccc([N+](=O)[O-])cc32)CC1`, for which the Potency was 50.1 µM (active).
Regarding `CCOc1ccc(CNC(=O)Cn2cc3c(n2)-c2c(oc(C(=O)N4CCCC4)c2C)CC3)cc1`, the “activity, negative = inhibition” value was -35.9% (inactive).
Regarding `CN(Cc1cccc2ncccc12)C(=O)CC1C(=O)NCCN1Cc1ccc(F)cc1` (stereo not drawn), the Potency was 44.7 µM (active).
In the case of `O=C(COc1ccccc1)Nc1ccc(C(=O)N2CCCC2)cc1`, the “activity, negative = inhibition” value is 54.3% [at 102 µM] (inactive).
Consider `CCn1c(=O)c(C(=O)NCc2ccc3c(c2)OCO3)c(O)c2ccccc21`, for which the “activity, negative = inhibition” value is 8.89% [at 0.501 µM] (inactive).
With `CCN1CCN(c2ccc([N+](=O)[O-])cc2C(=O)c2ccc(Cl)cc2)CC1`, the “activity, negative = inhibition” value was 36.3% [at 0.501 µM] (inactive).
Regarding `COc1ccc(CNC(=O)CNC(=O)c2sc3ccccc3c2Cl)cc1OC`, the activity, negative = inhibition was -4.28% [at 102 µM] (inactive).
On the same count and under the same terms, the result for `COc1cc(C2C3C(=O)N(c4ccccc4)C(=O)C3ON2c2ccccc2)ccc1O` (stereo not drawn) reads 12.5% (inactive); that for `CC(=O)NC12CC3CC(C1)CC(C(=O)N1CCN(C(=O)c4ccco4)CC1)(C3)C2`, 25.3% (inactive).
On to `O=C(c1cc(-c2ccc(Cl)s2)nc2ccccc12)N1CCOCC1`, for which the “activity, negative = inhibition” value was 17% [at 12.7 µM] (inactive).
On to `CN(C)CCOc1ccc(Cl)cc1C(C)(C)C`, for which the Potency is 8.91 µM (active).
Take `CCn1c(NC(=O)c2ccccc2)c(-c2cccs2)c(=O)c2ccccc21`: the activity, negative = inhibition is -9.9% [at 102 µM] (inactive).
On the same count and under the same terms, the result for `CCOc1ccc2nc(NCCNC(=O)C(C)(C)C)c(C)cc2c1` reads 13.8% [at 102 µM] (inactive).
In the case of `COc1ccccc1Nc1ncc(C(C)=O)c(C)n1`, the “activity, negative = inhibition” value was 20.8% [at 102 µM] (inactive).
Still for that read-out and setting: the result for `COc1ccc(C(CC(=O)N2CCN(c3ccccc3)CC2)c2c(O)cc(OC)cc2OC)cc1` (stereo not drawn) reads -0.615% [at 12.7 µM] (inactive); that for `O=C(COC(=O)c1ccc([N+](=O)[O-])cc1Cl)NC(=O)c1ccccc1`, -29.5% [at 102 µM] (inactive); that for `CC1CCc2sc(C(=O)NCC(c3ccco3)N3CCCCC3)cc2C1` (stereo not drawn), 4.92% (inactive).
Consider `COc1ccc(-c2cc(C(=O)NCCCN3CCOCC3)no2)cc1`, for which the “activity, negative = inhibition” value is 14.1% [at 102 µM] (inactive).
Still for that read-out and setting: the result for `O=c1c2ccccc2ccc2ccc(P(=O)(O)O)cc12` reads 2.62% [at 0.501 µM] (inactive).
Take `CCN1C(=O)c2cccc3c(S(=O)(=O)Nc4ccccc4O)ccc1c23`: the Potency is 44.7 µM (active).
Regarding `Cc1noc(C)c1COc1ccc(C(=O)NCCOc2ccccc2)cc1`, the “activity, negative = inhibition” value was 19.8% [at 12.7 µM] (inactive).
Take `CO/N=C(\C(=O)N[C@@H]1C(=O)N2C(C(=O)O)=C(COC(C)=O)CS[C@H]12)c1csc(N)n1` (stereo in doubt): the Potency entry was “inactive and 44.7 µM (active)”.
On to `Cc1ccc(CSCC(=O)N(C)CC(=O)Nc2cccc(F)c2)cc1`, for which the activity, negative = inhibition is 5.8% [at 102 µM] (inactive).
For the molecule `O=C(N/N=C\C1CC=CCC1)c1ccc(Br)o1` (stereo not drawn), the activity, negative = inhibition was 11.4% [at 102 µM] (inactive).
Consider `C(=C\c1ccccc1)/CSc1nnc(-c2cccnc2)n1Cc1ccco1`, for which the Potency is 50.1 µM (active).
Turning to `COc1ccccc1-c1noc(-c2ccc(NCc3ccccc3)c([N+](=O)[O-])c2)n1`, the “activity, negative = inhibition” value was 9.56% (inactive).
As to `CCOC(=O)c1ccc(NC2Nc3cc(C)nn3S2)cc1` (stereo not drawn), the Potency is 3.16 µM (active).
Regarding `COc1cc(C(=O)Nc2ccc(-n3c(C)nc4ccccc4c3=O)cc2)cc(OC)c1OC`, the “activity, negative = inhibition” value was 2.32% (inactive).
Same read-out and setting: the result for `COc1ccc(C2=NS(=O)(=O)N(C)C(C(=O)N(C)Cc3ccccc3)=C2)cc1` reads 5.73% [at 12.7 µM] (inactive); that for `CCC(Sc1nc2n[nH]c(C)c2c(=N)n1-c1ccccc1Cl)C(=O)N(CC)CC` (stereo not drawn), 20.7% (inactive).
Same read-out and setting: with `CCn1c2ccccc2c2nnc(N3CCN(c4cc(C)ccc4C)CC3)nc21` the figure was -21.8% (inactive).
Regarding `CC(C)=C(NC(=O)c1ccco1)C(=O)NCCc1nc2ccccc2[nH]1`, the activity, negative = inhibition is 6.16% [at 2.33 µM] (inactive).
Still for that read-out and setting: the result for `CCOC(=O)c1c(C)oc2ccc(OCC(=O)N(CC)CC)cc12` reads 8.65% (inactive).
As to `O=C(NCCc1ccc(C(F)(F)F)cc1)c1ccc2c(c1)OCO2`, the “activity, negative = inhibition” value is 13.1% (inactive).
Turning to `Cc1cc(O)ccc1-c1cnc2ccccc2n1`, the Potency was 14.1 µM (active).
As for `CCC1=NN2C(=N)/C(=C/c3cc(C)n(-c4ccccc4)c3C)C(=O)N=C2S1`, the “activity, negative = inhibition” value is -24.1% [at 102 µM] (inactive).
Still for that read-out and setting: the result for `Cn1ccc2cc(S(=O)(=O)N3CCCC(C(=O)NCc4ccccc4F)C3)ccc21` (stereo not drawn) reads 8.59% (inactive).
Still for that read-out and setting: the result for `O=C(O)c1cccc(S(=O)(=O)N2CC=C(c3ccccc3)CC2)c1` reads 23% [at 12.7 µM] (inactive); that for `CSCCC(NS(=O)(=O)c1ccccc1F)C(=O)N1CC=C(c2ccccc2)CC1` (stereo not drawn), -15.4% [at 102 µM] (inactive).
For `Cc1ccc(Cl)cc1N1CCN(C(=O)c2cccc3c(=O)c(C)c(-c4ccccc4)oc23)CC1`, the Potency was 7.94 µM (active).
Take `CCN(CCCNC(=O)CSc1cc(=O)n(C)c2cc(Cl)ccc12)Cc1ccccc1`: the “activity, negative = inhibition” value was -26.4% [at 102 µM] (inactive).
